A selection: hits, their analogues and other compounds. The true share with any hit is near 19%.
Marburg entry inh = blocks Marburg virus binding to or entry into cells. Marburg virus pseudotyped entry inhibition, cell reporter. hit rate 1.8% among 300,000. Potency, µM (series often up to 37.8 µM), without a hit: at the highest dose activity change, negative = inhibition, actives largely listed as inhibitors; calls by dose curve; tested in HEK293 cells; further: potency means the concentration at half of the fitted maximal effect; on the % scale 0 is the no-effect control and ±100 the full control effect
CHX counter = counter-screen for Shiga toxin inhibitors: cycloheximide protein synthesis inhibition. cell reporter, cycloheximide protein synthesis inhibition counterscreen. max response, %. hit rate 12% among 300,000; in the data active means max response mostly above about 13%, no sharp cut-off; inactive means mostly below about 14%; further: read at 38.3 µM for the half of the compounds with a filed dose; 0% is about no effect
Pf growth 96h = P. falciparum growth inhibition at 96 hours; P. falciparum luciferase reporter growth, 96 h; Potency, µM (top dose mostly 28.7 µM), without a hit: at the highest dose activity change, negative = inhibition, hits mostly inhibitors; hit rate 6.9% among 320,000; further: potency means the concentration at half of the fitted maximal effect; on the % scale 0 is the no-effect control and ±100 the full control effect
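Parasite growth measured via integrated firefly luciferase reporter in P. falciparum. Infected erythrocytes at 2% hematocrit, 0.05% parasitemia final were treated 96 hours at 37 C under 5% CO2, and luminescence was read.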
Shiga inhibitor = inhibitors of Shiga toxin in Vero cells; hit rate 9.2% among 290,000; AID 2315; Vero cells, Shiga toxin protein synthesis inhibition reporter; inhibition, % at 38.7 µM; in the data active means inhibition mostly above about 28%, no sharp cut-off; inactive means mostly below about 43%; further: 0% is about no effect
LASV entry inh = inhibitors of Lassa virus binding or cell entry; Lassa virus pseudotype entry inhibition, cell reporter; Potency, µM (top dose mostly 37.9 µM), for the others: at the top dose activity change, negative = inhibition, actives largely listed as inhibitors; hit rate 1.2% among 300,000; calls by dose curve; tested in HEK293 cells; further: potency means the concentration at half of the fitted maximal effect; on the % scale 0 is the no-effect control and ±100 the full control effect; nearly all actives have a fitted effect of over 50% in size
Pf growth 48h = P. falciparum growth inhibition at 48 hours (one generation). P. falciparum luciferase growth in erythrocytes, 48 h. Potency, µM (titrated, usually from 28.7 µM), for the others: top-dose activity change, negative = inhibition, most hits filed as inhibitors. hit rate 5.9% among 310,000; further: potency means the concentration at half of the fitted maximal effect; on the % scale 0 is the no-effect control and ±100 the full control effect
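Cell-based growth assay: transgenic P. falciparum expressing firefly luciferase, cultured in red cells within RPMI 1640 containing 0.5% w/v Albumax, 24 mM bicarbonate and gentamycin. A drop in luciferase activity indicates inhibition.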
Starred values were filed as active, the others as inactive; i = inactive; ? = inconclusive; . = no result given; + = active, no number; [ ] = remark or other dose. Unless noted, the call rests on the fitted dose curve; in most records, active means well fitted inhibition curve with a large enough effect; inconclusive means small, poorly fitted or top-dose-only effect, or another doubt; inactive means no such curve, though single readings can be large or run the other way.

SMILES | Marburg entry inh | CHX counter | Pf growth 96h | Shiga inhibitor | LASV entry inh | Pf growth 48h
CCOC(=O)N1CCN(c2c(N3CCN(c4ccc(OC)cc4)CC3)c(=O)c2=O)CC1 | 4% | -2 | 2% | 5 | . | .
CCCNC(=O)C(=O)N/N=C/c1ccc(OCc2ccccc2)cc1 | 9% | -1 | -12% | -14 | 22% | 22%
COc1ccc(C(=O)COC(=O)C(CC(C)C)N2C(=O)c3ccccc3C2=O)cc1 (centres undefined) | -16% | -3 | -3% | -5 | -12% | -1%
COc1ccc(C)cc1NC(=O)NNC(=O)c1ccoc1C | 6% | + | -55% | 31* | 1% | 72%
CCn1cc([N+](=O)[O-])c(C(=O)N2N=C(c3ccc(Cl)c(Cl)c3)CC2c2ccccc2O)n1 (centres undefined) | ? | 11 | ? | -2 | -30%[46.1 µM] | 3.7µM*
N/C(=N\OS(=O)(=O)c1ccccc1)c1cccnc1 | ? | 1 | 155% | -1 | 6% | 11%
COc1cc(OC)c(NC(=O)NC(C)c2c(-n3cccc3)sc(C)c2C)cc1Cl (centres undefined) | -19%[46.1 µM] | . | . | . | . | .
Cc1cc(NC(=O)COc2ccccc2C(N)=O)no1 | ? | . | . | . | -2%[46.1 µM] | .
COc1ccc(-n2c(N)c(-c3nc4ccccc4n3C)sc2=S)cc1 | ? | 10 | 28% | 20 | ? | 0.93µM*
S=C(NCc1ccccc1)NCc1ccccc1 | 6% | -1 | ? | 31 | 2% | .
CC(=O)c1sc(NCCOc2ccc(C)cc2)nc1C | . | 28* | 1% | 60* | . | 38%
O=C(COC(=O)CCC(=O)c1cccs1)NCc1ccc(Cl)cc1 | 4%[46.1 µM] | 6 | 61% | -6 | 1%[46.1 µM] | 41%
Cc1ccsc1/C=C1\CCc2ccccc2C1=O | ? | 41* | 10µM* | 26 | ? | .
O=[N+]([O-])c1ccc(CN2CCN(c3ncccn3)CC2)cc1 | . | -1 | 148% | 10 | . | 23%
CCCc1cc(=O)[nH]c(SCc2cc(=O)oc3cc(C)c(C(C)C)cc23)n1 | -1% | -3 | -22% | 24 | 6% | 22%
O=C(Nc1ccccn1)c1ccc([N+](=O)[O-])o1 | -23% | 33* | ? | 65* | -8% | ?
CC(C)(C)OC(=O)N1CCC[C@H]1C(=O)N/N=C/c1cccc2nccnc12 | . | 1 | ? | 22 | . | 15µM*
O=C(C(=O)N1CC=C(c2ccccc2)CC1)c1c[nH]c2ccccc12 | 5% | -1 | 45% | -14 | ? | 10%
COc1cc(/C=C/C(=O)NC(C)C)ccc1OCc1ccccc1 | ? | -1 | 0% | 38 | ? | 13µM*
O=C(NCC(=O)N1CCN(c2ccccc2)CC1)c1ccc(Cl)cc1 | . | -1 | 3% | 2 | . | -5%
CC(=O)Nc1ccc(NC(=O)C(C)OC(=O)C2(c3ccccc3F)CCCC2)cc1 (centres undefined) | . | . | 12µM* | . | . | 8.3µM*
CCC(CC)C(=O)NCc1ccccc1OC | 2% | -4 | -15% | -16 | 1% | -5%
O=C1C(Cc2cccc([N+](=O)[O-])c2)SC(=Nc2ccccc2)N1c1ccccc1 (centres undefined) | ? | -1 | 7.4µM* | -12 | -4% | 8.3µM*
O=C(Nc1ccncc1)c1ccc2ncsc2c1 | -10% | . | ? | . | 3% | ?
COc1ccc(N(C(=O)CCl)C(C)(C(=O)Nc2c(C)cccc2C)c2ccccn2)cc1 (centres undefined) | ? | -1 | ? | -1 | 3% | 4.7µM*
SMILES | Marburg entry inh | CHX counter | Pf growth 96h | Shiga inhibitor | LASV entry inh | Pf growth 48h
Cc1cccc(C)c1NC(=O)Nc1csc2c1CCCC2 | -13%[46.1 µM] | . | . | . | . | .
Cc1ccc(-c2nnc(N3CCN(C(=O)Cn4c(=O)n(C)c5ccccc54)CC3)c3ccccc23)cc1 | 0% | -1 | . | -29 | ? | -2%
COc1cc(CN(CCc2c(C)[nH]c3ccc(C)cc23)C(=S)NC(C)(C)C)cc(OC)c1OC | ? | -4 | 2.6µM* | -21 | ? | ?
O=C(O)c1ccccc1N1C(=O)c2cccc3cccc(c23)C1=O | ? | -2 | 8.3µM* | 15 | 1% | 15%
CC(C)(CC(=O)O)CC(=O)Nc1ccccc1Oc1ccccc1 | 2%[46.1 µM] | -2 | -8% | -7 | -13%[46.1 µM] | -11%
CS(=O)(=O)N1CCc2cc(S(=O)(=O)N3CCN(Cc4ccc5c(c4)OCO5)CC3)ccc21 | -11% | 1 | . | -5 | ? | ?
Cc1[nH]n(-c2ccccc2)c(=O)c1/C=N/NC(=O)c1ccc(O)cc1O | . | 29* | ? | 68* | . | .
CCC(=O)Nc1cccc(C(=O)c2ccccc2)c1 | 18% | 11* | . | 2 | -14% | 15%
O=C(O)CSCC(=O)NCc1cccc(C(F)(F)F)c1 | . | -2 | 34% | 18 | . | 13%
COc1cc(C=C2C(=O)c3ccccc3C2=O)ccc1O | . | 28* | 5% | 78* | . | 33%
Cc1nc(-c2ccc(-c3ccc(C(=O)N4CCc5cc6c(cc54)C4(CCN(C)CC4)CO6)cc3)c(C)c2)no1 | 5µM* | . | . | . | . | .
CCCNC(=O)c1ccccc1NS(=O)(=O)c1ccc2c(c1)OCCO2 | -13% | 1 | -16% | 10 | 12% | 9.3µM*
Cc1cc(C(=O)NNC(=S)NCc2ccco2)nn1C | . | 3 | 8% | 23 | . | 17%

Assay outcomes as filed in PubChem BioAssay.
